Screening results deposited in PubChem BioAssay by several laboratories.
Myeloid diff 2 = induction of myeloid progenitor differentiation, primary screen, cell-based, flow cytometry, MLPCN library. ER-HoxA9 myeloid progenitors, lysozyme-GFP differentiation. calls only at 10 µM. 360,000 tested, 1% active;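 active = normalized GFP-positive differentiation at or above the plate's own cutoff, the solvent-only control mean plus 3 SD; inconclusive = no clear call, values can overlap the other calls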;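 note: cells exposed to compound for four days before flow analysis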
CRFBP-R2 block = antagonists of CRF-BP/CRF-R2 complex, primary screen, cell-based, HEK293, calcium dye fluorescence, uHTS. CRF-induced calcium fluorescence. inhibition, % at 11.8 µM. 350,000 tested, 0.59% active. AID 588475, 2011;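 active = inhibition of the ligand-induced calcium signal above about 50% at the single tested concentration, limit read from the data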
FAS-TE inh = FAS thioesterase domain inhibitors, primary screen, biochemical, fluorescence intensity, uHTS; Fatty acid synthase (Homo sapiens), P49327; recombinant FAS-TE, OMFH fluorogenic substrate, fluorescence endpoint; inhibition, % at 15 µM; 360,000 tested, 0.67% active; AID 602261, 2012;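 active = compounds whose normalised, plate-corrected inhibition of enzyme fluorescence in the single-dose primary screen is 50% or more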
Target sequence (P49327 whole entry, looked up, the tested form may be a part): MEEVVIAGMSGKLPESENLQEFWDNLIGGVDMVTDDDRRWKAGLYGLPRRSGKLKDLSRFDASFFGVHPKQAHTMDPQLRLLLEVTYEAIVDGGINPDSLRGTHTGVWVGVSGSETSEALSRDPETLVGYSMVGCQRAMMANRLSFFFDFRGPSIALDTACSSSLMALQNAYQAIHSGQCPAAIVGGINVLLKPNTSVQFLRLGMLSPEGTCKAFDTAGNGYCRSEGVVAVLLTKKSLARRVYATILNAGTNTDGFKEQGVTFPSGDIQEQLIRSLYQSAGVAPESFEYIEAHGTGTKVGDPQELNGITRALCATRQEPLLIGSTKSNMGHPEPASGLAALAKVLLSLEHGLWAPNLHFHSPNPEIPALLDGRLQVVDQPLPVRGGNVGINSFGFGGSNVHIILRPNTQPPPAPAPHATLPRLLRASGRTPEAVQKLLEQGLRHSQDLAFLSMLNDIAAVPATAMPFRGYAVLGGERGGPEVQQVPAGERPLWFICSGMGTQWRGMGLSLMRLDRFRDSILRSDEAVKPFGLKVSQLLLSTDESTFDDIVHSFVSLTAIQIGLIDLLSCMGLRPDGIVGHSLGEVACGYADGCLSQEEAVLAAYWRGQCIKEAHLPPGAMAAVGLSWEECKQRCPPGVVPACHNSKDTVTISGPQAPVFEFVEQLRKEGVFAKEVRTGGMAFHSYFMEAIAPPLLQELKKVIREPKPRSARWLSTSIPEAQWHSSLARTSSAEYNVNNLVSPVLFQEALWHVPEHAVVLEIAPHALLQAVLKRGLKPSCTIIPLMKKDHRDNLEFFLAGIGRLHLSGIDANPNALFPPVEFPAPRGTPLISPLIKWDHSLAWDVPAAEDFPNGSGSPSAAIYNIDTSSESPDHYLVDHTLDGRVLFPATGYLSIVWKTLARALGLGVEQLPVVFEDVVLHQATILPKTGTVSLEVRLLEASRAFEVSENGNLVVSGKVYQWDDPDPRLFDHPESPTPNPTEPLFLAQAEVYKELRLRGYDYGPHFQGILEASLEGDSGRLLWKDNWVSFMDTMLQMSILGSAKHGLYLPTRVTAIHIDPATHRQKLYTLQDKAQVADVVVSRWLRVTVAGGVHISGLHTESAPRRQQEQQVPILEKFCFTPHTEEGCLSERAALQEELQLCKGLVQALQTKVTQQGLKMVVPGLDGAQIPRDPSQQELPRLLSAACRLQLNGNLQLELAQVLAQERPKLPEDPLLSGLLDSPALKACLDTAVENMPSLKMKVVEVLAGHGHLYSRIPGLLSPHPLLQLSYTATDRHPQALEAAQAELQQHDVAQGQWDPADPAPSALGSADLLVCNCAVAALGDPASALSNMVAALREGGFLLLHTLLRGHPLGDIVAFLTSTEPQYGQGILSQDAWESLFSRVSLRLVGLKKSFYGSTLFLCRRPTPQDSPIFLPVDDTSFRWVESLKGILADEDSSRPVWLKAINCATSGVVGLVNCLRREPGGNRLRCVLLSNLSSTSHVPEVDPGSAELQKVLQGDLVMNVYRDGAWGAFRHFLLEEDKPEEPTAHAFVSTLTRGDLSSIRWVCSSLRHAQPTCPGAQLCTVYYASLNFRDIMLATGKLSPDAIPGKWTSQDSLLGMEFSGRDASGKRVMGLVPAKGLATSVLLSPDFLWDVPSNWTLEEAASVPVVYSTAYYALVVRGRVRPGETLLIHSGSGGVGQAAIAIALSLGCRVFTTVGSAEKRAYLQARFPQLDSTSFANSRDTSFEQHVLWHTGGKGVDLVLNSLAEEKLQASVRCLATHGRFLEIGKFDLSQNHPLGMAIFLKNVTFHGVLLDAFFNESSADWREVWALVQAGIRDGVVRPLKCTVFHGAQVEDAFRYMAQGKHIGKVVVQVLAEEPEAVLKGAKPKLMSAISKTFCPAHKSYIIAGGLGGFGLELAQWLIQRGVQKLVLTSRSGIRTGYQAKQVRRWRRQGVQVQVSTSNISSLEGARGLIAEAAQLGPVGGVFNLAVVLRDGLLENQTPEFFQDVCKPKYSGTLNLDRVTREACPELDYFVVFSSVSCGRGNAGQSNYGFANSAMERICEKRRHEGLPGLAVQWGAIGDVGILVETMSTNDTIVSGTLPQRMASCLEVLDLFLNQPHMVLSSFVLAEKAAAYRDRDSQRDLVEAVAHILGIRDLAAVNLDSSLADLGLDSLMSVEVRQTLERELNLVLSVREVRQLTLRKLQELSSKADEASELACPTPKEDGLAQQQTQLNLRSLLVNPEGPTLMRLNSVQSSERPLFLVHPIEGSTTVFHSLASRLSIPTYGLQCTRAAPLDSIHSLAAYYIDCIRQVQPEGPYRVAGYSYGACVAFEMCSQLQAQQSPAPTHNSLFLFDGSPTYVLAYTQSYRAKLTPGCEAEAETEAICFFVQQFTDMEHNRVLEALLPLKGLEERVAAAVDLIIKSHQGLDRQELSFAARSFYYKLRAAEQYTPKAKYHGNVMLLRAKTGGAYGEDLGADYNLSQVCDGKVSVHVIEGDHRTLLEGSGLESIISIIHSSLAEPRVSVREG
CendR NRP1 mod = modulators of CendR peptide binding to NRP-1, primary screen, biochemical, fluorescence polarization, uHTS; Neuropilin-1 (Homo sapiens), O14786; FAM-RPARPAR peptide binding to NRP-1; inhibition, % at 25 µM; 360,000 tested, 0.85% active; AID 602438, 2012;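 active = inhibition or corrected inhibition above about 18%, plus a signal ratio from 0.5 to 1.5, limit read from the data, passing the limit was not always enough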
NadD block = inhibitors of S. aureus NadD, primary screen, biochemical, colorimetric, uHTS. Nicotinate-nucleotide adenylyltransferase NadD (Staphylococcus aureus N315). purified NadD enzyme, colorimetric absorbance read-out. inhibition, % at 20 µM. 360,000 tested, 0.78% active. AID 602399, 2012; in the data active = inhibition above about 26%
NadD conf = inhibitors of S. aureus NadD, confirmation, biochemical, colorimetric, single concentration | shares compounds with NadD block | purified S. aureus NadD, colorimetric enzyme assay | inhibition, % at 20 µM | 2,000 tested, 13% active | AID 624309, 2012; in the data active = inhibition mostly above about 42%, no sharp cut-off; inactive = mostly below about 42%
Of the large screens only hits and unclear results are named; the others gave an inactive call (follow-up assays come after a bar, where shown). Hits are enriched below; roughly 3.6% of the tested compounds scored in any of these assays.

Cc1cc(C)cc(Cn2cc(CN3CC(N4CCCCC4)CS3(=O)=O)nn2)c1 (stereo not given)	none (no result: CRFBP-R2 block)
Oc1c(Br)cc(Br)cc1C=Nc1ccc2[nH]ncc2c1	NadD block 29.7 | NadD conf inactive
CC(C)[C@H](NC(=O)c1ccccc1Cl)C(=O)Nc1ccc(S(=O)(=O)Nc2nccs2)cc1	none
CN1CCN(S(=O)(=O)c2cccc(C(=O)N(C)CC(=O)Nc3ccc(Cl)c(Cl)c3)c2)CC1	none
CCCCCCC(=O)Nc1nc(C)c(-c2csc(Nc3cc(Cl)ccc3C)n2)s1	NadD block 39 | NadD conf inactive
COc1cccc(NC(=O)CN(C)C(=O)c2cc(-c3ccco3)nc3ccccc23)c1	none
O=[N+]([O-])c1cccnc1N1CCN(Cc2ccc3c(c2)OCO3)CC1	none
COc1ccc(/C=N/Nc2nc(-c3cccc(S(=O)(=O)N4CCCC4)c3)cs2)c(OC)c1	NadD block 37 | NadD conf inactive
CCn1c(=O)c2[nH]c(Cl)nc2n(CC)c1=O	none
CCOC(=O)N1CCN(C(=O)CCN2C(=O)/C(=C\c3ccc(OC)c(OC)c3)SC2=S)CC1	none
CCN(Cc1cc2cc(OC)ccc2[nH]c1=O)C(=O)Cc1ccc(OC)cc1	none
O=C(O)c1ccc(CSc2nc3c(c(=O)[nH]2)CCC3)cc1	none (no result: CRFBP-R2 block)
O=C(Nc1ccc2oc(-c3cccc4ccccc34)nc2c1)c1ncn[nH]1	NadD block 27 | NadD conf inactive
COc1ccc(-c2csc3ncnc(N4CCN(S(=O)(=O)c5cccc(Br)c5)CC4)c23)cc1	NadD block 31 | NadD conf inactive
NC(CSC(c1ccccc1)(c1ccccc1)c1ccc2c(c1)OCO2)C(=O)O (stereo not given)	NadD block 31.2 | NadD conf inactive
Cc1nc(SCC(=O)c2cc3ccccc3oc2=O)c(C#N)c(-c2cccs2)c1C(=O)Nc1ccccc1	NadD block 32.5 | NadD conf inactive
O=S(=O)(CCN1CCN(c2ccccc2O)CC1)c1cc(Cl)ccc1Cl	none
CCn1c(C)c(C(C)=O)c(N2CCN(c3ccccc3)CC2)nc1=S	none
CC(C)c1ccc2oc(-c3ccc(NC(=O)c4ncn[nH]4)cc3)nc2c1	NadD block 39 | NadD conf inactive
O=c1/c(=C\c2cccc(O)c2)sc2nc(-c3ccccc3)c(-c3ccccc3)n12	NadD block 34.7 | NadD conf inactive
Cc1cc(C(=O)OCC(=O)NCc2cccs2)ccc1[N+](=O)[O-]	none
CCOC(=O)c1c(C)oc2c1c(C(c1ccccc1)N1CCOCC1)c(O)c1ccccc12 (stereo not given)	none
CC[N+](CC)(CC)CCCCOc1ccc2c(c1)C(=O)c1cc(OCCCC[N+](CC)(CC)CC)ccc1-2	NadD block 31.5 | NadD conf inactive
Fc1cccc(NC(=S)NCCc2ccccc2)c1	none
COc1ccccc1OCCNC(=O)CSC(=S)N1CCCC1	none
NS(=O)(=O)c1ccc(CCNC(=O)COC(=O)c2cc([N+](=O)[O-])ccc2N2CCOCC2)cc1	none
Cc1ccc(S(=O)(=O)N2CCN(c3ncnc4scc(-c5ccc(F)cc5)c34)CC2)cc1	NadD block 37 | NadD conf inactive
O=C(N/N=C\C=C\c1ccco1)c1cc(-c2ccc3ccccc3c2)n[nH]1	NadD block 54 | NadD conf 69
C=CC#CC[N+]1(CC#Cc2ccccc2)CCOCC1	CendR NRP1 mod 20.6, NadD block 43.9 | NadD conf inactive
COc1ccccc1C(=O)Nc1nnc(S(=O)(=O)N2CCC(C)CC2)s1	none
CCOC(=O)N1CCN(C(=O)C[C@@H]2C[C@@]3(C(=O)OCC)CCCC=C3N(Cc3ccco3)C2=O)CC1	none (no result: CRFBP-R2 block)
CC(Cc1ccccc1)NC(=O)c1ccc([N+](=O)[O-])cc1 (stereo not given)	none
N#CC1=C(N)n2c(s/c(=C\c3cccs3)c2=O)=C(C#N)C1c1cccs1 (stereo not given)	NadD block 49 | NadD conf inactive
CC1(c2nc3ccccc3cc2C#N)OCCO1	none
COc1ccccc1/C=C/C(=O)NC(=S)Nc1ccc(S(=O)(=O)N(C)c2ccccc2)cc1	NadD block 34.2 | NadD conf inactive
COc1ccc(S(=O)(=O)N2CCC(C(=O)NCCN3CCOCC3)CC2)cc1OC	NadD block 32.7 | NadD conf inactive
c1ccc(-c2nc(SCc3nc4ccccc4[nH]3)c3oc4ccccc4c3n2)cc1	NadD block 31 | NadD conf inactive
COc1cc(C(=O)OCc2csc(CC(=O)Nc3ccccc3C)n2)ccc1OCC(C)C	none
CCCCOc1ccccc1NC(=O)CC1Nc2ccccc2NC1=O (stereo not given)	NadD block 31.2 | NadD conf inactive
O=C(N/N=C\c1cc([N+](=O)[O-])ccc1N1CCOCC1)c1ccccn1	none
COc1ccc(-c2cc(C#N)nc(N3CCNCC3)n2)cc1	NadD block 45 | NadD conf inactive
CCOC(=O)C1=C(C)N(C[C@@H]2CC[C@@H](Cc3ccc(-c4ccccc4)cc3)O2)C(=O)NC1c1ccc(C(F)(F)F)cc1 (stereo not given in full)	none
COc1ccc(C(=O)/C=C/c2ccc(OCc3ccccc3)cc2)cc1CSCC(=O)O	NadD block 26 | NadD conf inactive
Nc1ccc2cccc(O)c2c1	CendR NRP1 mod 28.5, NadD block 41.2 | NadD conf inactive
Oc1ccc(/C=N\Nc2cc(N3CCOCC3)nc(N3CCOCC3)n2)c(O)c1	none
COc1ccc(-c2cc(NC(C)=O)c3ncc(-c4ccc(OC)c(OC)c4)n3c2)cc1OC	none (no result: CRFBP-R2 block)
CCC(C)C(NC(=O)/C(=C\c1ccccc1)NC(=O)c1ccc(OC)cc1)C(=O)O (stereo not given)	none
Cc1[nH]n(-c2ccccc2)c(=O)c1N=Nc1ccc2c(c1)OCCO2	none
Cc1cc2oc(=O)cc(CNc3ccccc3F)c2cc1O	none
Cc1ccc(-c2cc(C(=O)Nc3ccc(S(=O)(=O)Nc4nccs4)cc3)c3ccccc3n2)c(C)c1	NadD block 62.9 | NadD conf 52.5
O=C(Nc1cc([N+](=O)[O-])ccc1O)c1cccc(C(=O)Nc2cc([N+](=O)[O-])ccc2O)c1	NadD block 47.5 | NadD conf inactive
O=c1[nH]c2ccc(S(=O)(=O)NCc3ccccc3)cc2[nH]1	none
Cc1nc(SCc2nc3ccccc3[nH]2)c2oc3ccccc3c2n1	none
Cc1cccc(N2CC(C(=O)Nc3nnc(SCCN4CCOCC4)s3)CC2=O)c1 (stereo not given)	NadD block 26.6 | NadD conf inactive
Cc1cc(N/C(=N/S(=O)(=O)c2ccc(F)cc2)c2ccccc2)n(-c2ccccc2)n1	none
